Compound activity as filed in PubChem.
AMA1 RON2 block: qHTS for Inhibitors of AMA1-RON; Towards Development of Antimalarial Drug Lead: Primary Screen; AlphaScreen AMA1-biotinylated RON2 peptide binding; Plasmodium falciparum AMA1 (3D7) - RON2 peptide interaction; Potency, µM (highest dose often 58.2 µM), for the others: at the highest dose activity change, negative = inhibition, hits mostly inhibitors; 360,000 compounds, 0.2% hits; AID 720542, 2013;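 further: potency means the concentration at half of the fitted maximal effect; 0% = vehicle wells and -100% = peptide control; nearly all actives have a fitted effect of over 45% in size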
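AMA1 (3D7) with his tag at 25 nM final met compounds first, then biotinylated RON2 peptide at 25 nM; detection used donor plus acceptor beads, 10 µg/mL apiece, read by AlphaScreen after 30 min at room temperature.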
RE007 growth inh: qHTS Assay for Inhibitors of the HIV-1 protein Vpr; 360,000 compounds, 0.21% hits; Potency, µM (top dose mostly 92.2 µM), for inactives: at the highest dose activity change, negative = less growth, usual class: inhibitors; AID 651644, 2012; S. pombe RE007 Vpr strain, BacTiter-Glo ATP luminescence, 24 h; active means well fitted falling curve with a large enough effect; inconclusive means small, poorly fitted or top-dose-only effect; inactive means no such curve, though single readings can be large or run the other way; further: potency means the concentration at half of the fitted maximal effect; on the % scale 0 is the no-effect control and ±100 the full control effect; nearly all actives have a fitted effect of over 50% in size
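Fission yeast RE007 carrying one integrated HIV-1 vpr copy, seeded at OD 0.01 in PMG+AL medium with 23 nL pinned compound. Grown 24 h at 30 degrees; viability read by BacTiter-Glo luminescence after 5 min.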
TbPYK inhibitor: qHTS of Trypanosoma Brucei Inhibitors. Potency, µM (top dose mostly 76.8 µM), inactives show top-dose activity, negative = inhibition, usual class: inhibitors. TbPYK enzyme, Kinase-Glo Plus ATP luminescence, 45 min. AID 624173, 2012. pyruvate kinase (Trypanosoma brucei), Q57TT1. 410,000 compounds, 0.12% hits; further: potency means the concentration at half of the fitted maximal effect; on the % scale 0 is the no-effect control and ±100 the full control effect; nearly all actives have a fitted effect of over 50% in size
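Luminescent Kinase-Glo Plus end-point after 45 min room-temperature reaction of T. brucei pyruvate kinase started with 130 uM ADP (final). Buffer TEA 50 mM pH 7.2 with KCl, MgCl2, BSA, Tween-20; titration-based qHTS with fitted concentration-effect curves.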
LmPK inhibitor: qHTS Assay for Inhibitors of Leishmania Mexicana Pyruvate Kinase (LmPK); purified LmPK, Kinase-Glo ATP luminescence, 1 h; Potency, µM (highest dose often 57.5 µM), for inactives: top-dose activity change, negative = inhibition, hits mostly inhibitors; Q27686; 290,000 compounds, 0.37% hits; further: potency means the concentration at half of the fitted maximal effect; on the % scale 0 is the no-effect control and ±100 the full control effect
Target sequence (Q27686 whole entry, looked up): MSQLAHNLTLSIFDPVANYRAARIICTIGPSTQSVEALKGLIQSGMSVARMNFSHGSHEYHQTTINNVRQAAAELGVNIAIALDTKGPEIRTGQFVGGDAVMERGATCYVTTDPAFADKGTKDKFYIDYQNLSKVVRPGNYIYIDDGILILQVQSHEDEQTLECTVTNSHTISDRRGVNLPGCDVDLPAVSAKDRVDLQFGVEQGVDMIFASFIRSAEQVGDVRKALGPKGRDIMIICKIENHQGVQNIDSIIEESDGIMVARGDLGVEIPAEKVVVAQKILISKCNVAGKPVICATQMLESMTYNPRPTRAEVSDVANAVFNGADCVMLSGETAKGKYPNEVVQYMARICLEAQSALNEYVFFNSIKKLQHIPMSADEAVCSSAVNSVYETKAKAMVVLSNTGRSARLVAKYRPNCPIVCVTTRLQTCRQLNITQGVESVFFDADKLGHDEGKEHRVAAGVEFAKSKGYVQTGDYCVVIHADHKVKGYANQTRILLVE
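Purified LmPK (0.1 nM) converted ADP (0.1 mM) to ATP with PEP (0.5 mM) in imidazole buffer pH 7.2 with KCl and MgCl2, 1 h at room temperature. ATP was read by Kinase-Glo luminescence; data normalized to uninhibited and no-enzyme controls.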
NS1 inh: qHTS Assay for Inhibitors of Influenza NS1 Protein Function; Potency, µM (highest dose often 46.1 µM), without a hit: top-dose activity, positive = more growth; 270,000 compounds, 0.4% hits; calls by dose curve; further: potency means the concentration at half of the fitted maximal effect; actives are rising curves; nearly all actives have a fitted effect of over 50% in size
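A cell-based growth assay was used: compounds that relieve NS1-induced slow growth of budding yeast raise OD600. Assay medium was yeast nitrogen base with ammonium sulphate and -URA supplement, pH 6.0, with 2% galactose.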
Flu NS1 inh: Assay for Inhibitors of Influenza NS1 Protein Function: Hit Validation; shares compounds with NS1 inh; influenza NS1 function cell assay, 15-point titration; activity change, negative = inhibition, % at 32.9 µM; 1,400 tested, under 10 active; AID 492980, 2010; calls by dose curve; further: 0% is about no effect
Flu PR8 replic: Assay for Inhibitors of Influenza NS1 Protein Function: Influenza virus replication assay in MDCK cells infected with virus A/PR/8/34 | MDCK infected influenza A/PR/8/34, virus titer TCID50; active compounds read low | 95 compounds, 30% hits | shares compounds with NS1 inh | virus titer (log TCID50), log10 TCID50 at 5 µM; call rule not given here
The depositor's hits bear a star; ? = inconclusive; nt = not tested or not shown; [ ] = another dose, or the depositor's remark. Shown are actives, neighbours in structure and some others; about 0.92% of the full set was active somewhere. Unless noted, the call rests on the fitted dose curve; in most records, active means well fitted curve in the direction sought with a large enough effect; inconclusive means small, poorly fitted or top-dose-only effect, or another doubt; inactive means no such curve, though single readings can be large; an effect the other way counts as inactive or inconclusive.

SMILES	AMA1 RON2 block	RE007 growth inh	TbPYK inhibitor	LmPK inhibitor	NS1 inh	Flu NS1 inh	others
Cc1cnc(NC(=O)c2cccs2)s1	34%	2%	-11%	-2%	-40%	nt
COc1ccc(-c2cnnn2-c2ccc(NC(=O)c3ccc(S(=O)(=O)N4CCCCC4)cc3)cc2)cc1OC	-12%	6%	0%	0%	5µM*	31	Flu PR8 replic=7.3*
COc1ccc(C(=O)Nc2ccc(-n3nncc3-c3ccc(OC)c(OC)c3)cc2)cc1	nt	nt	-10%	nt	nt	nt
CS(=O)(=O)N(CC(=O)Nc1ccccc1Sc1ccccc1)C1CCCCC1	-27%	-4%	7%	1%	?	-1
O=C1CCC/C(=N/NC(=O)c2ccc(CN3c4cccc5cccc(c45)S3(=O)=O)cc2)C1	57%	-1%	0%	-1%	14µM*	11
CCCn1c(-c2ccc(OC)cc2)nc2ccccc21	-3%	-10%	6%	-2%	-125%	nt
Fc1ccc(-n2nnc(-c3cccnc3Cl)n2)cc1	34%	-24%	-1%	-26%	-7%	nt
COC(=O)Cc1[nH]nc2c1C(c1ccc(O)c(OC)c1)C(C#N)=C(N)O2 (stereo unspecified)	41%	5%	-4%	8%	10µM*	?
O=C1CNC(=S)N1CCc1ccc(O)c(O)c1	7%	-9%	-20%	4%	?	29
Cc1cc(C(=O)O)ccc1-n1c(C)cc(/C=C2\SC(=O)NC2=O)c1C	-1%	4%	-13%	-8%	11µM*	17
COc1ccc2c(c1)CCC/C2=N\Nc1nc(C(=O)NN)cs1	33%	-11%	2%	4%	8.9µM*	1
Cc1[nH]c2ccc(-c3nnc(SCC(=O)NCc4ccco4)n3Cc3ccccc3)cc2c1C	-27%	37%	-13%	7%	3.5µM*	-12
O=C(c1cc2ccccc2oc1=O)N(Cc1ccco1)C1CCS(=O)(=O)C1 (stereo unspecified)	20%	-11%	-23%	-12%	8.9µM*	-16
CCCCc1ccc(NC(=O)CSC2=C(C#N)C(c3ccco3)C3=C(CCCC3=O)N2)cc1 (stereo unspecified)	3%	0%	0%	8%	20µM*	?
C#CCOc1ccc(/C=C2/C(=O)N(c3cccc(C(=O)O)c3)N=C2C)cc1OC	-12%	3%	-18%	6%	11µM*	?
OC(Cc1nc2ccccc2[nH]1)c1ccccc1Cl (stereo unspecified)	-4%	-17%	1%	-4%	0.28µM*	-29
CCC1Oc2ccc(C)cc2N(CC(=O)NCc2ccc(OC)cc2)C1=O (stereo unspecified)	nt	nt	-3%	nt	nt	nt
COc1cc2c(cc1OC)/C(=C/C(=O)N1CCOCC1)NC(C)(C)C2	-3%	-2%	6%	-3%	?	1
Cc1cccc(N(CC(=O)NC2CCCCC2)C(=O)CCC(=O)Nc2ccccn2)c1	nt	nt	nt	1%	0%	nt
O=C1CN(C(=O)CSc2nc3cc(Cl)ccc3c(=O)n2Cc2ccccc2)c2ccccc2N1	51%	-9%	-1%	-2%	?	nt
O=C(CSc1nnc(-c2cccs2)n1-c1ccccc1)NCC1CCCO1 (stereo unspecified)	-25%	-2%	5%	9%	-6%	nt
C[C@H]1C2C=C[C@H]1[C@@H](C(=O)O)[C@@H]2c1c2ccc(=O)c(O)c-2oc2c(O)c(O)ccc12	nt	nt	nt	nt	5%	nt
COC(=O)C1=C(C)NC(C)=C(C(=O)O[C@H]2CCN(Cc3ccccc3)C2)C1c1cccc([N+](=O)[O-])c1 (stereo partly specified)	nt	nt	-7%	nt	nt	nt
CC(=O)N1CCCc2cc(S(=O)(=O)N3CCCC(C(=O)N4CCN(c5ccccc5)CC4)C3)ccc21 (stereo unspecified)	-1%	7%	-5%	4%	?	nt
CC(=O)N1N=C(c2cccc([N+](=O)[O-])c2)OC1c1ccc(Br)cc1 (stereo unspecified)	-17%	13%	-10%	9%	-4%	nt
SMILES	AMA1 RON2 block	RE007 growth inh	TbPYK inhibitor	LmPK inhibitor	NS1 inh	Flu NS1 inh	others
O=C(C1CCN(C2CC(=O)N(Cc3ccccc3)C2=O)CC1)N1CCCCCC1 (stereo unspecified)	7%	?	7%	-6%	-68%	nt
CCCOC(C(=O)OC1CCN(C)CC1)(c1ccccc1)c1ccccc1	nt	nt	8%	nt	nt	nt
O=c1ccn(C2OC(COP(=O)(O)OC3C(CO)OC(n4ccc(=O)[nH]c4=O)C3O)C(O)C2O)c(=O)[nH]1 (stereo unspecified)	nt	nt	4%	nt	nt	nt
COc1cc(OC)cc(-c2nc3ccccc3c(=O)o2)c1	2%	2%	-6%	3%	-2%	nt
CCn1c2ccccc2c2cc(NC(=O)COC(=O)c3cccc(S(=O)(=O)NC)c3)ccc21	-2%	-1%	-8%	-2%	10µM*	2	Flu PR8 replic=7.3*
COc1ccc(-c2cc3nc(C)cc(-c4ccc(OC)cc4)n3n2)cc1	110%	4%	-2%	6%	15%	nt
Cc1ccc(-c2nc(CS(=O)(=O)CC(=O)NC3CCCCC3C)c(C)o2)cc1 (stereo unspecified)	-2%	17%	-7%	1%	3.2µM*	-26
FC(F)(F)c1ccccc1-n1c(-c2cnccn2)n[nH]c1=S	67%	8%	?	?	-6%	nt
Cc1ccc(NC(=O)CC(=O)c2ccc([N+](=O)[O-])cc2)cc1S(=O)(=O)Nc1cccc(Cl)c1	29%	-7%	3%	3%	14µM*	7	Flu PR8 replic=7.5*
O=C(COc1ccc(Cl)cc1)N1CCN(c2ccc([N+](=O)[O-])c(N3CCCCC3)c2)CC1	-27%	-14%	-2%	2%	11µM*	?
COc1cccc(C2CC(=O)N3CN(c4cccc(Cl)c4C)CSC3=C2C#N)c1OC (stereo unspecified)	-1%	-4%	?	20%	-34%	nt
COc1ccc(C(=O)N2CCN=C2SCc2cccnc2)c(OC)c1	-1%	-4%	-3%	1%	6%	nt
COc1ccccc1Nc1nc(N)nc(CSC(=S)N2CC(C)CC(C)C2)n1 (stereo unspecified)	9%[2.32 µM]	-5%	-1%	2%	10µM*	?
Cc1ccccc1N=C1SC(CC(=O)Nc2ccc3ccccc3c2)C(=O)N1Cc1ccccn1 (stereo unspecified)	-1%	6%	-4%	4%	14µM*	-13
CC(=O)c1ccc(N2CCN(C(=O)c3cc(-c4ccc5c(c4)OCO5)nc4ccccc34)CC2)cc1	-4%	-6%	5%	3%	13µM*	3	Flu PR8 replic=8
CC(C)OC(=O)c1cc2c(ccn2C)n1CC(=O)N(Cc1ccccc1)c1ccccc1	?	25%	2%	5%	11µM*	-28
